The values that follow come from PubChem BioAssay AID778 (Sanford-Burnham Center for Chemical Genomics, 2007).

SMILES strings stand for the structures. Among all 96,000 compounds or so, about 20,000 (21%) were called active.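 Rule for the calls: active = CYP2C19 inhibition above a set limit at 5 µM in the primary screen (cut at about 50% in these data); inactive = the rest.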 Not all results are given here.

This assay deals with Cytochrome P450 2C19 (Homo sapiens) (UniProt P33261). Description: blockers of cytochrome P450 2C19 activity – biochemical, luminescence, ADME assay, primary screen (AID 778).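 Note: plate controls were negative control wells for no effect and 2.5 mM tranylcypromine positive control for full effect.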 The settings on record: CYP2C19 Supersomes, luciferin-H EGE luminescence, 30 min; at 5 µM; active compounds read high.
Cytochrome P450 2C19 (Homo sapiens), sequence (P33261 whole entry, looked up): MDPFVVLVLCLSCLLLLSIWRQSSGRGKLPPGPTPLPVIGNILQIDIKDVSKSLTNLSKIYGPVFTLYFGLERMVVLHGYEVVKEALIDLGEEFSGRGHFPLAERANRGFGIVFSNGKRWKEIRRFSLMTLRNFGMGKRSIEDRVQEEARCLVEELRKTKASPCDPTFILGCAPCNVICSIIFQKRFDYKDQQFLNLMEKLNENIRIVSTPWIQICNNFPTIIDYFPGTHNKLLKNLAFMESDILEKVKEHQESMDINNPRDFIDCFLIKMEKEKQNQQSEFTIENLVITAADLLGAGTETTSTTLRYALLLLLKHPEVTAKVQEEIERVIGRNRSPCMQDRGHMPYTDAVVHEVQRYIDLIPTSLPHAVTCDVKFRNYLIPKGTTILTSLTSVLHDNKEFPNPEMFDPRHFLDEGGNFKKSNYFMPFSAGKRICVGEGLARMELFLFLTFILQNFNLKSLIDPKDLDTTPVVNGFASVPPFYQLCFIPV
Usually inhibition stands for the relative decrease from the control value, in per cent. As to `O=C(CCSc1ccccc1)NCCSc1ccccn1`, the inhibition is 71% (active). For the molecule `Cc1nnc(OCC(=O)NCCC2=CCCCC2)c2ccccc12`, the inhibition is 55.2% (active). The value for `NC(=O)Cn1c(=O)oc2ccccc21` was -6.4% (inactive); that for `COc1cc(OC)c(C(=O)Nc2ccc(N(C)C)cc2)cc1OC` was -11% (inactive). Turning to `O=C(CC1CCCCC1)Nc1c2c(nn1-c1ccc(F)cc1)CS(=O)(=O)C2`, the inhibition is 5% (inactive). Consider `O=C(CCn1c(=S)[nH]c2ccccc2c1=O)NCCCN1CCCC1=O`, for which the inhibition was 5.4% (inactive). With `CSCCC(NS(=O)(=O)c1ccc2c(c1)oc(=O)n2C)C(=O)NC1CCCc2ccccc21` (centres undefined), the inhibition was 7.6% (inactive). The value for `O=C(c1ccc(Cl)c(Cl)c1)N1CCCC1` was 15.1% (inactive); that for `Nc1nc(C23CC4CC(CC(C4)C2)C3)cs1` was 40.8% (inactive). In the case of `COc1ccc2[nH]c(=O)c(CN(CC3CCCO3)C(=O)Nc3ccccc3)cc2c1` (centres undefined), the inhibition is 32.6% (inactive). For the molecule `Cc1cccc(N2C(=O)c3cccnc3C2=O)c1`, the inhibition is 10.5% (inactive). As for `NC(=O)CSC1=Nc2ccccc2C2=NC(CCC(=O)NCc3ccc(F)cc3)C(=O)N12` (centres undefined), the inhibition was 47.9% (inactive). Consider `CCOC(=O)c1sc(NC(=O)CSc2ncccn2)c(C#N)c1C`, for which the inhibition is 6.5% (inactive). On to `CCN1C(=O)/C(=C\N2CCN(c3cccc(Cl)c3)CC2)SC1=S`, for which the inhibition was 13% (inactive). Consider `CCn1c(SCC(=O)Nc2cccc(F)c2)nnc1-c1cc2cc(Br)ccc2o1`, for which the inhibition is 7.3% (inactive). The value for `NC(=O)CCCC1=NS(=O)(=O)c2ccccc2N1` was -6.5% (inactive); that for `CCCCC(=O)Nc1ccc2c(c1)OCCO2` was 50.3% (active). Take `Cn1c2c(c(=O)n(C)c1=O)CN(Cc1ccco1)CN2`: the inhibition is 0.4% (inactive). Take `CC(C)Cc1ccc(S(=O)(=O)N2CCN(C(=O)c3ccco3)CC2)cc1`: the inhibition is 28.1% (inactive).

For the molecule `C1=C(N2CCOCC2)/C(=C/c2nc3ccccc3[nH]2)CC1`, the inhibition was 20.6% (inactive). Next, `CCN(CC)CCN1C(=O)C(=O)/C(=C(/O)c2ccccc2)C1c1ccccc1F` (centres undefined): -0.3% (inactive). As for `COc1ccc(Cl)cc1NC(=O)c1oc(C)nc1C`, the inhibition was -9% (inactive). As to `COc1ccc(-c2cc(C(=O)n3cnc4ccccc43)c3ccccc3n2)cc1`, the inhibition was 74.8% (active). For `CCn1c(NCCc2ccc(OC)c(OC)c2)nc2c1c(=O)n(C)c(=O)n2C`, the inhibition was 1.8% (inactive).

As to `CCCCN(CCCC)C(=O)CCS(=O)(=O)c1ccc2c(c1)n(C)c(=O)c(=O)n2C`, the inhibition is 3.1% (inactive). As to `O=[N+]([O-])c1ccccc1OCCCCN1CCCCC1`, the inhibition was 1% (inactive). Next, `Cc1cccc(OCc2nnc(SCc3nc4cc(C(F)(F)F)ccc4c(=O)[nH]3)o2)c1`: 54% (active); `CCC(C)(C)n1nnnc1CN1CCN(c2nc3ccc(C)cc3cc2C#N)CC1`: 0.3% (inactive); `COc1ccc(S(=O)(=O)Nc2c(C)n(C)n(-c3ccccc3)c2=O)cc1`: -4.1% (inactive). With `CCOc1ccc(CC(=O)Nc2ccc(S(=O)(=O)Nc3cc(C)on3)cc2)cc1OCC`, the inhibition is 2% (inactive). Turning to `CCN=C1SC(CC(=O)Nc2ccc(C)cc2)C(=O)N1CC` (centres undefined), the inhibition was 38.5% (inactive). In the case of `O=C(O)C1CC=C(Cl)CC1C(=O)NCc1ccccc1` (centres undefined), the inhibition is 2.3% (inactive). For `COC(=O)C1CCN(CC(N)=O)CC1`, the inhibition is -8.8% (inactive).

Consider `COc1cccc(-n2cc(C(=O)O)c3ccccc3c2=O)c1`, for which the inhibition is 1.5% (inactive). Turning to `CCCCCN1CC(O)=C(c2nc(-c3ccc(Cl)cc3)cs2)C1=N`, the inhibition is 7.1% (inactive).

For the molecule `O=C(Nc1ccc2ccccc2c1)Nc1ccc2snnc2c1`, the inhibition was 5.2% (inactive).

On to `COc1ccc(C(=S)Nc2ccccc2)cc1`, for which the inhibition is 65.2% (active).

For the molecule `CCOC(=O)N1CCN(CC(=O)Nc2cc(C)nn2-c2nc3ccccc3s2)CC1`, the inhibition is 39.8% (inactive). For `CCC(C(=O)NC1CCCC1)N(C(=O)c1snc(C(N)=O)c1N)c1ccc2c(c1)OCCO2` (centres undefined), the inhibition was -2.4% (inactive).

As for `COc1ccccc1Nc1ncnc2c1oc1ccccc12`, the inhibition is 30.1% (inactive). Next, `COc1ccc(NC(=O)/C(Cl)=C(/Cl)S(=O)Cc2ccc(C)cc2)cn1` (centres undefined): 33.8% (inactive); `Cc1ccc(Oc2ccc(N)cc2)cc1`: 87.9% (active). Consider `O=C(CSc1nc2cc3c(cc2c(=O)n1CCC1=CCCCC1)OCO3)NCc1ccco1`, for which the inhibition was 7.2% (inactive). For the molecule `CC(=O)c1ccc2c(c1)c1ccccc1n2CC(C)C`, the inhibition is 16.4% (inactive).

Turning to `CC(c1ccccc1)n1c(NCCCn2ccnc2)nc2c1c(=O)[nH]c(=O)n2C` (centres undefined), the inhibition is 55.9% (active). Next, `CC1(C)Cc2c(C#N)c(SCc3nc4ccccc4[nH]3)nc(N3CCOCC3)c2CO1`: 80.5% (active). Next, `O=C(NCC(F)(F)F)Nc1nnc(C(F)(F)F)s1`: -26% (inactive). Regarding `O=C(/C=C/c1ccc(Cl)cc1Cl)NCc1ccco1`, the inhibition is 31.8% (inactive). Consider `O=C(/C=C/c1ccccc1)c1ccoc1`, for which the inhibition was 35% (inactive). The value for `CCCCCC(=O)Nc1ccc2oc(-c3ccncc3)nc2c1` was 77.7% (active). The value for `COc1ccc(-c2nn(-c3ccccc3)cc2C(=O)Nc2nc(CC(C)=O)ns2)cc1` was -1% (inactive). Next, `COc1ccc(NC(=O)C(CC(C)C)NS(=O)(=O)c2ccc3c(c2)CCN3C(C)=O)cc1OC` (centres undefined): 31.2% (inactive). In the case of `CCOC(=O)NC(C(F)(F)F)(C(F)(F)F)P(=O)(c1ccccc1)c1ccccc1`, the inhibition is -3.8% (inactive). With `Cc1cc(C)nc(NC2=NCC(=O)N2c2ccc(Cl)cc2)n1`, the inhibition was 4.3% (inactive).

For `CCCN1Cc2cccc(C(=O)Nc3ccc(S(=O)(=O)N4CCCCCC4)cc3)c2C1=O`, the inhibition was 18.8% (inactive). Consider `O=C(CCN1C(=O)c2ccccc2C1=O)Nc1cccc(F)c1`, for which the inhibition is 78% (active).

As for `CCOC(=O)N1CCC(NC(=O)CCc2cn(C)c3ccccc23)CC1`, the inhibition is 15.5% (inactive). Next, `Clc1ccc(C2CC(c3cccs3)n3ncnc3N2)cc1Cl` (centres undefined): 81.9% (active); `COc1cc(/C=C2\SC(=S)N(Nc3ncc(C(F)(F)F)cc3Cl)C2=O)cc(OC)c1OC`: 31.7% (inactive).

`Cc1ccccc1NC(=O)c1cnn(-c2ccccc2)c1NC(=O)c1ccco1`: the inhibition is -2.6% (inactive). Regarding `CCOc1cc(S(=O)(=O)NC2CC(C)(C)NC(C)(C)C2)ccc1F`, the inhibition was -5.3% (inactive). The value for `C=CCNC(=O)c1cc2nc(C3CC3)cc(C(F)F)n2n1` was 51.2% (active); that for `O=C(CN1C(=O)NC2(CCCCC2)C1=O)NCCC1=CCCCC1` was 8.2% (inactive). Take `O=C(CSc1ncn[nH]1)Nc1ccnc2ccccc12`: the inhibition is 27.1% (inactive).
